Rows were chosen to be rich in hits. Some 0.83% of all compounds tested hit in one or more screens of this group.
Gli-Sufu antag: Gli-Sufu pathway antagonism; Sufu-KO-LIGHT fibroblasts, Gli luciferase reporter luminescence; inhibition, % at 5 µM; 340,000 tested, 0.74% active; AID 588413;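 active = inhibition above about 55%, limit read from the data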
NCOA2 inhibitor: human SRC2 (NCOA2) inhibition. HEK293 GAL4-SRC2 luciferase reporter, luminescence. inhibition, % at 9 µM. 370,000 tested, 0.17% active. AID 651957;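 active = inhibition above the mean inhibition of all tested compounds plus 3 SD, set per campaign, cut at about 52% in these data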
LRH-1 inv ag: suppresses constitutive activity of human LRH-1; inhibition, % at 3.6 µM; HEK293T StAR-luciferase reporter, LRH-1 transfected, 24 h; 360,000 tested, 0.13% active;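 active = inhibition above the mean inhibition of all tested compounds plus 3 SD, cut at about 73% in these data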
SRC3 inh: inhibits human SRC3 coactivator; HEK293 GAL4-SRC3 luciferase reporter, luminescence; inhibition, % at 3.6 µM; 360,000 tested, 0.17% active; AID 588352;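 active = inhibition above a per-campaign cutoff, the mean of all compounds plus 3 SD, cut at about 60% in these data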;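 also: higher means less SRC3-driven luciferase light from the GAL4 reporter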
NCOA1 inh: inhibits human SRC1 coactivator; HEK293 GAL4-SRC1 luciferase reporter, luminescence; AID 588354; Q15788; 360,000 tested, 0.12% active; inhibition, % at 3.6 µM;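 active = inhibition above the campaign mean plus 3 SD, with each screening campaign given its own cutoff, cut at about 60% in these data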
Gli-Sufu confirm: confirmation of Gli-SUFU pathway antagonists; shares compounds with Gli-Sufu antag; Sufu-KO-LIGHT cells, Gli luciferase reporter, luminescence; inhibition, % at 5 µM; 2,500 tested, 40% active; AID 602428;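 active = mean inhibition at 5 µM reaching about 45%, limit read from the data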
SufuKO cytotox: counter-screen for Gli-SUFU antagonists: cytotoxicity; 2,500 tested, 32% active; cytotoxicity, % at 5 µM; Sufu-KO-LIGHT cells cytotoxicity, ATP luminescence; shares compounds with Gli-Sufu antag;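 active = mean cytotoxicity at 5 µM above about 25%, limit read from the data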;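 also: cells exposed to compound overnight for roughly 16 to 18 hours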
Wnt3a cs: Wnt3a reporter inhibition counter-screen; shares compounds with Gli-Sufu antag; Wnt-LIGHT cells, Wnt3a-driven luciferase reporter, luminescence; inhibition, % at 6.25 µM; 2,500 tested, 20% active;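 active = mean inhibition above about 25%, limit read from the data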
Each line names hits and unclear results; the compound was inactive in the other large screens (follow-up assays come after a bar, where shown).

C/C(=N\NC(=O)c1ccccc1[N+](=O)[O-])c1c(O)cc(C)oc1=O	none
C/C(=N\Nc1cc(N2CCCCC2)nc(C)n1)c1ccc(Br)cc1	Gli-Sufu antag 79 | Gli-Sufu confirm 52 | SufuKO cytotox 45 | Wnt3a cs inactive
CCOc1ncccc1C(=O)N1CCN(c2cc(Cl)ccc2C)CC1	none | Gli-Sufu confirm inactive | SufuKO cytotox 54 | Wnt3a cs inactive
Cc1cccc(N/C=C/c2onc(C)c2[N+](=O)[O-])c1	none | Gli-Sufu confirm inactive | SufuKO cytotox inactive | Wnt3a cs inactive
C=CCN1C(=O)[C@@H](CC(=O)NCc2cccc(C(F)(F)F)c2)[C@]2(C(=O)OC)CCCCC=C12	none (no result: Gli-Sufu antag, LRH-1 inv ag, SRC3 inh, NCOA1 inh)
CCN(CC)S(=O)(=O)c1cccc(C(=O)N/N=C/c2ccc(O)c(O)c2O)c1	none
Cc1ccc(S(=O)(=O)N(Cc2ccccc2)c2ccccc2C(=O)NCc2ccco2)cc1	Gli-Sufu antag 96 | Gli-Sufu confirm inactive | SufuKO cytotox inactive | Wnt3a cs inactive
CCOC(=O)C1(CCc2ccccc2)CCN(Cc2ccc(C(=O)OC)cc2)CC1	none
CCCNC(=O)CCn1nc(-c2ccc(Cl)cc2)c2ccccc2c1=O	none
COc1cc(NC(=O)c2cc3ccccc3cc2OC)ccc1NC(=O)c1cccs1	Gli-Sufu antag 57 | Gli-Sufu confirm inactive | SufuKO cytotox inactive | Wnt3a cs inactive
Cc1c(CCOC(=O)CC23CC4CC(CC(C4)C2)C3)sc[n+]1Cc1ccccc1	none | Gli-Sufu confirm 58.4 | SufuKO cytotox 32.1 | Wnt3a cs inactive
CN(C)CC(=O)N[C@@H]1C[C@@H]2O[C@@H](CO)CC[C@@H]2O[C@@H]1CCc1ccc(-c2ccc(F)cc2)cc1	none (no result: Gli-Sufu antag, LRH-1 inv ag, SRC3 inh, NCOA1 inh)
COc1ccc(O)c(/C=N/NC(=O)c2ccc(CSc3nc(C)cc(C)n3)cc2)c1	Gli-Sufu antag 63 | Gli-Sufu confirm 48 | SufuKO cytotox inactive | Wnt3a cs 41
CCC(=O)Nc1ccc(NC(=S)NC(=O)c2oc3ccccc3c2C)cc1	none
Cc1ccc(S(=O)(=O)N2CCCC2c2cccc3[nH]cc(C)c23)cc1 (stereo not drawn)	none (no result: Gli-Sufu antag, LRH-1 inv ag, SRC3 inh, NCOA1 inh)
Cc1onc(-c2ccccc2Cl)c1C(=O)N1CCCCCC1	Gli-Sufu antag 59 | Gli-Sufu confirm inactive | SufuKO cytotox inactive | Wnt3a cs inactive
Cc1ccc2c(c1)nnn2C1CCN(S(=O)(=O)c2ccc(C(=O)N3C(C)CCCC3C)cc2)CC1 (stereo not drawn)	Gli-Sufu antag 67 | Gli-Sufu confirm 69 | SufuKO cytotox 30 | Wnt3a cs inactive
Cc1nc2sc(C(=O)NCc3ccc4c(c3)OCO4)c(N)c2c(C)c1Cl	none (no result: Gli-Sufu antag, LRH-1 inv ag, SRC3 inh, NCOA1 inh)
O=C(COC(=O)CSc1ccc(F)cc1)NC1CC1	none (no result: Gli-Sufu antag)
Cc1onc(-c2c(F)cccc2Cl)c1C(=O)OCC(=O)Nc1cccc(S(=O)(=O)N(C)C)c1	none | Gli-Sufu confirm inactive | SufuKO cytotox inactive | Wnt3a cs inactive
CCOc1ccc(N(CC(=O)Nc2ccccc2OC)S(=O)(=O)c2ccccc2)cc1	none | Gli-Sufu confirm 47 | SufuKO cytotox 60 | Wnt3a cs inactive
NC(N)=NN=C(c1ccc(F)cc1)c1ccc(C(F)(F)F)cc1	Gli-Sufu antag 56.5 | Gli-Sufu confirm inactive | SufuKO cytotox 49.7 | Wnt3a cs inactive
Cc1cc(O)ccc1N/C=C/c1onc(C)c1[N+](=O)[O-]	none
Cc1ccc(C2N(c3ccccc3)C(=S)N3CCCN23)cc1 (stereo not drawn)	Gli-Sufu antag 99 | Gli-Sufu confirm inactive | SufuKO cytotox inactive | Wnt3a cs inactive
O=C(Cn1cnc2ccccc21)Nc1cccc(S(=O)(=O)N2CCCC2)c1	none (no result: NCOA2 inhibitor) | Gli-Sufu confirm 53 | SufuKO cytotox inactive | Wnt3a cs inactive
COc1ccc(/C=C2\SC(=S)N(CCC(=O)N(CCO)c3ccccc3)C2=O)cc1OC	none
CN(Cc1ccc(OCC(O)CN2CCCCC2)cc1)Cc1ccnc2ccccc12 (stereo not drawn)	Gli-Sufu antag 65 | Gli-Sufu confirm 46 | SufuKO cytotox inactive | Wnt3a cs inactive
CCOC(=O)C1(CCc2ccccc2)CCN(Cc2cc(OC)c(OC)cc2OC)CC1	Gli-Sufu antag 60 | Gli-Sufu confirm inactive | SufuKO cytotox inactive | Wnt3a cs inactive
CCC1SC(C)C/C(=N/NC(N)=O)C1C (stereo not drawn)	none
Cc1cc(=O)oc2cc(OCC3CC(c4ccc(Cl)cc4)=NO3)ccc12 (stereo not drawn)	none
COc1cc(C(=O)N2CCC(N3CCN(C)CC3)CC2)ccc1Nc1ncc2c(n1)N(C)c1ccccc1C(=O)N2C	none (no result: Gli-Sufu antag, LRH-1 inv ag, SRC3 inh, NCOA1 inh)
Cn1c(Cc2cccs2)nnc1SCC(=O)Nc1ccc2cn[nH]c2c1	none (no result: Gli-Sufu antag, LRH-1 inv ag, SRC3 inh, NCOA1 inh)
CCC(=O)c1ccc(OCC(O)Cn2c(C)nc3ccccc32)cc1 (stereo not drawn)	none | Gli-Sufu confirm 52 | SufuKO cytotox inactive | Wnt3a cs inactive
COc1ccc(C=Nn2c(-c3n[nH]c4c3CCC4)n[nH]c2=S)cc1OCc1ccccc1	none (no result: Gli-Sufu antag, LRH-1 inv ag, SRC3 inh, NCOA1 inh)
CCc1cc(OCCN(C)C)ccc1Cl	none
COP(=O)(OC)C(NC(=O)OCc1ccccc1)C(C)C (stereo not drawn)	none (no result: Gli-Sufu antag, LRH-1 inv ag, SRC3 inh, NCOA1 inh)
O=C(COC(=O)CSc1ccc(F)cc1)NCC1CCCCC1	Gli-Sufu antag 95 | Gli-Sufu confirm inactive | SufuKO cytotox inactive | Wnt3a cs inactive
Cn1cc(C2(c3c[nH]c4ccccc34)CCN(C(=O)OC(C)(C)C)CC2)c2ccccc21	none (no result: Gli-Sufu antag, LRH-1 inv ag, SRC3 inh, NCOA1 inh)
CN1/C(=C\C(=S)NC(=O)c2ccc([N+](=O)[O-])cc2)C(C)(C)c2ccccc21	Gli-Sufu antag 61.8 | Gli-Sufu confirm inactive | SufuKO cytotox inactive | Wnt3a cs 25.8
CC(C)(C)c1ccc(-c2nnc3sc(COc4ccccc4)nn23)cc1	none (no result: Gli-Sufu antag, LRH-1 inv ag, SRC3 inh, NCOA1 inh)
CN1/C(=C\C(=O)COC(=O)Cn2nnc(-c3ccccc3)n2)C(C)(C)c2ccccc21	Gli-Sufu antag 71.3 | Gli-Sufu confirm 68.4 | SufuKO cytotox 42.7 | Wnt3a cs 33.9
Cc1[nH]c2ccccc2c1CC#N	none
COC(=O)c1cc2c(c3c4cc(C)ccc4n(C(=O)c4ccccc4)c13)C(=O)N(Cc1ccccc1)C2	none (no result: Gli-Sufu antag, LRH-1 inv ag, SRC3 inh, NCOA1 inh)
COc1cccc(N2CCN(CC(=O)NCc3cccc(OC)c3OC)CC2)c1	none (no result: Gli-Sufu antag, LRH-1 inv ag, SRC3 inh, NCOA1 inh)

High-throughput results: PubChem, several laboratories
